Drawing on the supplement of paper PMC6124720, this text covers growth activity index for 20 compounds.

The structures appear in SMILES notation. Structures can show the parent of a compound that is named as a salt. A number with no mark means an inactive call.

This experiment has as its system Pseudogymnoascus destructans 20631-21. Nature of the experiment: growth activity index (DuctApe, 0 = no growth, 9 = maximal growth) (index 0-9); higher = more fungal growth (less inhibition), active = 0 or less; extreme values may be limits of the assay. Conditions: temperature: 13 °C, YPD.
Where [1] appears, read: concentration level (1-4, increasing; Biolog proprietary): 1.
The mark [2] stands for this setting: concentration level (1-4, increasing; Biolog proprietary): 2.
The mark [3] stands for this setting: concentration level (1-4, increasing; Biolog proprietary): 3.
The mark [4] stands for this setting: concentration level (1-4, increasing; Biolog proprietary): 4.
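Note: biolog Phenotype Microarray plates PM21–25, OD595 followed daily over 11 days, growth curves converted to index, mean of two independent experiments.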

For the compound `CCCCCCCCCCCCCCCCOP(=O)([O-])OCC[N+](C)(C)C` [Miltefosine] (Biolog plate: PM22), the growth activity index under setting [1] is 5, the growth activity index under setting [2] was 3, the growth activity index under setting [3] was 0 (active) and the growth activity index under setting [4] is 0 (active).

As for `Cn1c(=O)c2c(ncn2C)n(C)c1=O` [Caffeine] (Biolog plate: PM22), the growth activity index runs as follows: under setting [1], 5; under setting [2], 4; under setting [3], 0 (active); under setting [4], 0 (active).

`O=S(=O)([O-])[O-].[Cu+2]` [Copper (II) sulfate] (Biolog plate: PM21): the growth activity index is 6 under setting [1], 6 under setting [2], 6 under setting [3] and 6 under setting [4].

With `CN(C)CCC=C1c2ccccc2CCc2ccccc21` [Amitriptyline] (Biolog plate: PM25), the growth activity index by setting is: under setting [1], 0 (active); under setting [2], 0 (active); under setting [3], 2.67; under setting [4], 6.33.

`O=C(O)CN(CCN(CC(=O)O)CC(=O)O)CC(=O)O` (Biolog plate: PM21): the growth activity index is, setting by setting: under setting [1], 5; under setting [2], 5; under setting [3], 5; under setting [4], 5.

With `CC(=O)OCC1=C(C(=O)O)N2C(=O)[C@@H](NC(=O)Cc3cccs3)[C@H]2SC1` [Cephalotin] (Biolog plate: PM22), the growth activity index was 5.67 under setting [1], 5 under setting [2], 5 under setting [3] and 1 under setting [4].

`CN(C)[C@@H]1C(O)=C(C(N)=O)C(=O)[C@@]2(O)C(O)=C3C(=O)c4c(O)ccc(Cl)c4[C@@](C)(O)[C@H]3C[C@@H]12` [Chlortetracycline] (Biolog plate: PM24): the growth activity index is 5.67 under setting [1], 4.33 under setting [2], 6 under setting [3] and 7 under setting [4].

Regarding `O=[Si](O)O` [Sodium metasilicate] (Biolog plate: PM24), the growth activity index runs as follows: under setting [1], 4.33; under setting [2], 2.67; under setting [3], 2.67; under setting [4], 3.33.

Take `[I-].[K+]` [Potassium iodide] (Biolog plate: PM22): the growth activity index under setting [1] is 0 (active), the growth activity index under setting [2] is 0 (active), the growth activity index under setting [3] is 0 (active) and the growth activity index under setting [4] is 0 (active).

For `NC[C@@H]1O[C@H](O[C@H]2[C@@H](O)[C@H](O[C@@H]3[C@@H](O)[C@H](N)C[C@H](N)[C@H]3O[C@H]3O[C@H](CN)[C@@H](O)[C@H](O)[C@H]3N)O[C@@H]2CO)[C@H](N)[C@@H](O)[C@@H]1O` [Neomycin] (Biolog plate: PM21), the growth activity index was 5.25 under setting [1], 5 under setting [2], 2.5 under setting [3] and 1.25 under setting [4].

For `NNC(=O)c1ccncc1` [Isoniazid] (Biolog plate: PM24), the growth activity index is 5 under setting [1], 5 under setting [2], 4 under setting [3] and 0.333 under setting [4].

On to `CC(C)Cc1ccc(C(C)C(=O)O)cc1` (stereo not given) [Ibuprofen] (Biolog plate: PM25), for which the growth activity index under setting [1] was 4.33, the growth activity index under setting [2] was 4.67, the growth activity index under setting [3] is 4 and the growth activity index under setting [4] is 5.

In the case of `N[C@@H]1CONC1=O` [D-Cycloserine] (Biolog plate: PM21), the growth activity index by setting is: under setting [1], 4; under setting [2], 5; under setting [3], 4.25; under setting [4], 0 (active).

`N=C(N)N` [Guanidine hydrochloride] (Biolog plate: PM21): the growth activity index is 5.25 under setting [1], 5 under setting [2], 0.5 under setting [3] and 0.25 under setting [4].

`O=C(O)C(O)C(O)C(=O)O` (stereo not given) [Tartaric acid] (Biolog plate: PM25): the growth activity index under setting [1] was 3.33, the growth activity index under setting [2] was 2, the growth activity index under setting [3] is 4.33 and the growth activity index under setting [4] is 1.33.

Take `On1ccccc1=S` [1-Hydroxypyridine-2-thione (pyrithione)] (Biolog plate: PM21): the growth activity index was 5.25 under setting [1], 4 under setting [2], 4.25 under setting [3] and 2.25 under setting [4].

Consider `[Cl][Co][Cl]` [Cobalt (II) chloride] (Biolog plate: PM23), for which the growth activity index is 3.33 under setting [1], 4 under setting [2], 4.33 under setting [3] and 1 under setting [4].

On to `NC[C@H]1O[C@H](O[C@H]2[C@H](O)[C@@H](O[C@H]3O[C@H](CO)[C@@H](O)[C@H](N)[C@H]3O)[C@H](N)C[C@@H]2N)[C@H](N)C[C@@H]1O` [Tobramycin] (Biolog plate: PM25), for which the growth activity index is, setting by setting: under setting [1], 5; under setting [2], 5; under setting [3], 5; under setting [4], 1.

`[Cl][Mn][Cl]` [Manganese chloride] (Biolog plate: PM21): the growth activity index is 4 under setting [1], 5.25 under setting [2], 4.5 under setting [3] and 4.5 under setting [4].

As to `[Na+].[O]=[V](=[O])[O-]` [Sodium metavanadate] (Biolog plate: PM22), the growth activity index under setting [1] is 5, the growth activity index under setting [2] was 4.33, the growth activity index under setting [3] is 5 and the growth activity index under setting [4] is 3.67.
